Screening data from PubChem.
This is a sample that favours compounds with a hit; in the whole collection about 2.1% have one here.
Ba/F3 V617F tox = reduce viability of Ba/F3 cells dependent on JAK2V617F; 220,000 compounds, 1.1% hits; inhibition, % at 5.6 µM; Ba/F3 EpoR-JAK2V617F viability, ATP luminescence;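 active = inhibition above the campaign mean plus 3 SD over all tested compounds, cut at about 24% in these data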;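 also: cytokine-independent growth of Ba/F3 cells driven by EpoR plus mutant JAK2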
APP 5UTR inh = APP translation inhibition; SH-SY5Y APP 5'UTR-luciferase reporter, luminescence; inhibition, % at 2 µM; 190,000 compounds, 0.82% hits;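 active = inhibition above a set limit, derived from the sample mean plus 3 SD, cut at about 45% in these data; inconclusive = one replicate passes the limit while the other fails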
aSyn UTR inh = 5' untranslated region of α-synuclein, MLPCN primary screen. 300,000 compounds, 0.82% hits. AID 1813. alpha-synuclein 5'UTR reporter, inhibitor activity. inhibition, % (tested at 7.5 µM); in the data active = inhibition above about 60%; inconclusive = no clear call, values can overlap the other calls;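 also: H4 neuroglioblastoma cells stably carrying SNCA 5'UTR luciferase fusion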
IEC-6 tox = IEC-6 cytotoxicity, counter-screen for KLF5 inhibitors; 290,000 compounds, 0.78% hits; AID 1825; inhibition, % at 5 µM; luminescence viability; in the data active = inhibition above about 22%
KLF5 inhibitor = inhibitors of KLF5 expression. DLD-1 KLF5 promoter-luciferase reporter, luminescence. inhibition, % at 5 µM. 290,000 compounds, 0.23% hits. AID 1700;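 active = inhibition above a per-plate limit of that plate's mean compound inhibition plus 3 SD, cut at about 60% in these data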;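 also: higher means less KLF5 promoter-driven luciferase light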
BaF3 tox = parental Ba/F3 viability inhibition as JAK2V617F counter-screen; CellTiter-Glo ATP luminescence; inhibition, % at 5.6 µM; 220,000 compounds, 1.1% hits; AID 1486;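 active = inhibition above a per-campaign cutoff, the mean inhibition of all tested compounds plus 3 SD, cut at about 27% in these data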
Large screens that a line does not name were inactive.

CCOC(=O)c1sc(NC(=O)Nc2ccccc2F)nc1C	aSyn UTR inh 70
COc1cccc(N2CCN(c3ncnc4c3[nH]c3ccc(F)cc34)CC2C)c1 (configuration not stated)	Ba/F3 V617F tox 63, IEC-6 tox 36, BaF3 tox 53
O=C(COC(=O)CCN1C(=O)/C(=C\C=C\c2ccccc2)SC1=S)Nc1ccc(Br)cc1	aSyn UTR inh 65
Cc1c(CCC(=O)NCC(=O)NCC(=O)O)c(=O)oc2cc3oc4c(c3cc12)CCCC4	none (no result: Ba/F3 V617F tox, APP 5UTR inh, BaF3 tox)
O=C(C1Cc2ccccc2CN1C(=O)c1ccccc1)N1CCN(c2ccccc2)CC1 (configuration not stated)	Ba/F3 V617F tox 58.1, BaF3 tox 47.0 (no result: APP 5UTR inh)
COc1ccc2nc(NC(=O)CSc3nc(C)cc(=O)[nH]3)sc2c1	APP 5UTR inh 60
CC1(C)C2CCC1(C)C(OC(=O)c1ccccc1C(=O)O)C2 (configuration not stated)	none (no result: APP 5UTR inh)
CCOc1ccc(OCCC(=O)NNC(=O)c2cc(OC)c(OC)c(OC)c2)cc1	none (no result: Ba/F3 V617F tox, APP 5UTR inh, IEC-6 tox, KLF5 inhibitor, BaF3 tox)
COc1ccc(OC)c(N2C(N)=NC(N)=NC23CCCC3)c1	none
N#C/C(=C/c1ccc(N2CCCCCC2)o1)c1ccc(F)cc1	none
c1ccc(C[n+]2cccc(-c3ccccc3)c2)cc1	Ba/F3 V617F tox 65, BaF3 tox 64
CCC(C)Nc1nc(N)c([N+](=O)[O-])c(NCc2ccccc2)n1 (configuration not stated)	aSyn UTR inh 65 (no result: Ba/F3 V617F tox, APP 5UTR inh, BaF3 tox)
CCCCC(=O)Nc1cc(OCC)c(NC(=S)NC)cc1OCC	Ba/F3 V617F tox 24, BaF3 tox 62
Cc1cc2ncc(-c3ncc(C(F)(F)F)cc3Cl)cn2n1	aSyn UTR inh 65
O=C(COc1coc(CN2CCc3ccccc3C2)cc1=O)Nc1cccc([N+](=O)[O-])c1	none (no result: Ba/F3 V617F tox, APP 5UTR inh, IEC-6 tox, KLF5 inhibitor, BaF3 tox)
Cn1c(-c2ccccc2)cnc1SCC(=O)N1CCCCC1	aSyn UTR inh 83
CCCn1c(NCc2ccco2)nc2c1c(=O)n(C)c(=O)n2C	none
CCOC(=O)C1CCN(C(=O)c2ccc(Cl)c(S(=O)(=O)N3CCCC3)c2)CC1	none (no result: Ba/F3 V617F tox, APP 5UTR inh, BaF3 tox)
N#Cc1c(-c2ccccc2)nc(-c2ccncc2)[nH]c1=O	APP 5UTR inh 68.7
CC1(C)CC(N2CCN(Cc3ccccc3)CC2)=CC(=[N+]2CCCCC2)C1	Ba/F3 V617F tox 80, BaF3 tox 71 (no result: APP 5UTR inh)
CCc1ccc(S(=O)(=O)N2CCN(C(=O)c3cccnc3)CC2)cc1	none (no result: Ba/F3 V617F tox, APP 5UTR inh, BaF3 tox)
CCOC(=O)C1=C(c2ccccc2)NC(=O)NC1c1ccc(OC)cc1 (configuration not stated)	none
CCN(CC)CCn1c(=N)n(CC(O)COc2cccc(C)c2)c2ccccc21 (configuration not stated)	none
CC1CCCN(C2(O)C(=O)Nc3ccc([N+](=O)[O-])cc32)C1 (configuration not stated)	none (no result: Ba/F3 V617F tox, APP 5UTR inh, BaF3 tox)
Cc1nc2ccccc2c(=O)n1NC(=O)c1cccc([N+](=O)[O-])c1	none
CC(=O)C1C(c2ccc(F)cc2)C2C(C)=NN=C2CC1(C)O (configuration not stated)	none
COc1ccc(/C=C2\CCOC2=O)cc1	none
Cc1cccc(NC(=O)C(CCC(N)=O)NC(=O)OCc2ccccc2)c1 (configuration not stated)	none (no result: Ba/F3 V617F tox, APP 5UTR inh, BaF3 tox)
Cn1c(/C=C/c2ccc([N+](=O)[O-])o2)nc2ccccc2c1=O	Ba/F3 V617F tox 87, aSyn UTR inh 98, BaF3 tox 67
COc1nc(N=C(N)N)nc2ccc(C)cc12	Ba/F3 V617F tox 54.8, BaF3 tox 55.8
Cc1cc2nc3ccc(=[N+](C)C)cc-3sc2cc1N	Ba/F3 V617F tox 68, aSyn UTR inh 91, BaF3 tox 85 (no result: APP 5UTR inh)
CC(C1CC2CCC1C2)n1c(-c2ccco2)n[nH]c1=S (configuration not stated)	APP 5UTR inh 54
O=C(Cn1ncc(Cl)c(Cl)c1=O)N1CCN(S(=O)(=O)c2ccc3ccccc3c2)CC1	APP 5UTR inh 94
Cc1ccc(-c2nn(-c3ccccc3)cc2CSC(=N)N)cc1	aSyn UTR inh 119
Cc1cccc(C(=O)CC(=O)c2cc(Cl)ccc2O)c1	aSyn UTR inh 64
Cc1c(CCC(=O)N2CCC[C@H]2C(=O)O)c(=O)oc2cc3oc4c(c3cc12)CCCC4	aSyn UTR inh 77 (no result: Ba/F3 V617F tox, APP 5UTR inh, BaF3 tox)
CCn1c(SC)nnc1-c1sc2cc(Cl)ccc2c1Cl	BaF3 tox 40
Nc1ncc(Br)cc1S(=O)(=O)NCCC(=O)NCCc1ccc(Cl)cc1	none (no result: Ba/F3 V617F tox, APP 5UTR inh, BaF3 tox)
CCOC(=O)C1CCN(c2ncnc3c2cnn3-c2ccc(Cl)cc2)CC1	aSyn UTR inh 65
CCOc1ccccc1N(C)C(=O)CCS(=O)(=O)c1ccc2c(c1)NC(=O)CO2	none (no result: Ba/F3 V617F tox, APP 5UTR inh, BaF3 tox)
COc1cc(C(=O)Nc2ccc3c(c2)Cc2cc(NC(=O)c4cc(OC)c(OC)c(OC)c4)ccc2-3)cc(OC)c1OC	none
COC(=O)CSC1=C(C#N)C(c2ccc(C)o2)CC(=O)N1 (configuration not stated)	BaF3 tox 42.6
O=C(NCCc1cccs1)c1ccc(Cl)cc1	none (no result: APP 5UTR inh)
c1ccc(N2CCN(c3nnnn3-c3ccccc3)CC2)cc1	APP 5UTR inh 48.4
O=C(NNC(=O)c1ccccc1OCc1ccc(F)cc1)c1ccccc1O	aSyn UTR inh 68 (no result: Ba/F3 V617F tox, APP 5UTR inh, BaF3 tox)
CCc1nn(CC(=O)NCc2cccnc2)c(=O)c2cc3occc3n12	none (no result: Ba/F3 V617F tox, APP 5UTR inh, BaF3 tox)
CCCOC(=O)c1ccc(NC(=O)COC)cc1	none
Clc1ccc(-n2ncc3c(N4CCCC4)ncnc32)cc1	aSyn UTR inh 92
COc1cccc(C(=O)Oc2c(Br)cc(Br)cc2/C=N/NC(=O)c2cc(C)[nH]n2)c1	APP 5UTR inh 45, aSyn UTR inh 64, IEC-6 tox 41
CC(NS(=O)(=O)c1cccc(S(=O)(=O)c2ccccc2)c1)C(=O)O (configuration not stated)	BaF3 tox 31
COc1cc(C)c(Cl)c(C)c1S(=O)(=O)NCc1cccnc1	APP 5UTR inh 46
C=CCn1c(SCC(=O)c2[nH]c(C)c(C(=O)OCC)c2C)nc2scc(-c3ccc(OC)cc3)c2c1=O	APP 5UTR inh 60
Cc1onc(-c2ccccc2)c1C(=O)Nc1ccccc1N1CCOCC1	none
COc1cc(/C=C/c2noc(-c3ccccc3O)n2)cc(OC)c1OC	none
S=C(Nc1ccccc1)N1CCCN1c1ccccc1	Ba/F3 V617F tox 24, BaF3 tox 30 (no result: APP 5UTR inh)
O=C(Oc1nsnc1N1CCOCC1)c1ccccc1	APP 5UTR inh 53.3
N#Cc1ccccc1S(=O)(=O)N1CCN(CC(O)COc2ccccc2F)CC1 (configuration not stated)	none (no result: Ba/F3 V617F tox, APP 5UTR inh, BaF3 tox)
N#C/C(=C/c1ccc(N2CCOCC2)o1)c1ccc(Br)cc1	Ba/F3 V617F tox 58, BaF3 tox 62
CCCCn1c(N)c(N(CCOC)C(=O)COC(=O)CCOc2ccccc2C)c(=O)[nH]c1=O	none (no result: Ba/F3 V617F tox, APP 5UTR inh, IEC-6 tox, KLF5 inhibitor, BaF3 tox)
Cc1ccc(OCC(O)Cn2c(=N)n(Cc3ccccc3)c3ccccc32)cc1 (configuration not stated)	none
CCCC(NCC(O)COc1ccc(-c2ccccc2)cc1)c1ccccc1 (configuration not stated)	aSyn UTR inh 83
CCOc1ccc(-c2cc(CCCC(=O)NCCc3ccccc3)no2)cc1	aSyn UTR inh 62
